V-ATPase pH – alters yeast V-ATPase proton transport; S. cerevisiae, pHLuorin cytosolic pH fluorescence; response, % at 10 µM; 0.37% of 350,000 active; in the data active = response mostly above about 7.3%, no sharp cut-off; inactive = mostly below about 5.4%; note: actives read high
H9c2 protect – modulators protecting cardiomyocytes from myocardial damage. AID 588492. protection from H2O2 cell death, % at 20 µM. H9c2 cardiomyocytes, H2O2 injury protection, ATPLite, 2 h. 0.63% of 360,000 active;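 active = compounds giving at least 50% protection of heart cells from peroxide-induced death in the single-dose screen, raw or plate-pattern-corrected value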;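 note: 0% = DMSO wells with peroxide and 100% = DMSO wells without peroxide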
MIN6 prolif-1 – induces beta-cell replication in MIN6 cells; MIN6 cells proliferation, ATPlite luminescence, 48 h; cells starved in 0.2% serum; 100% = growth in 10% serum; proliferation, % at 10 µM; 0.29% of 330,000 active;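 active = compounds whose signal lies at least 3.5 SD above the mean of all wells on their plate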;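 note: 0% = DMSO-treated cells in low-serum medium and 100% = 10% serum control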
HSV augment – increases HSV replication in cells. HSV replication augmentation in cells, fold increase. 0.005% of 220,000 active. AID 1956. maximum fold increase; in the data active = maximum fold increase above about 1.5; tested in PC3 cells
Yeast superoxide – lowers age-related superoxide in aged yeast cells. S. cerevisiae aged cells, superoxide DHE fluorescence; active compounds read low. superoxide response (% of plate mean), % at 10 µM. 0.18% of 330,000 active. AID 2690;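 active = superoxide response under a set limit, about three screen SD below normal, cut at about 65% in these data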;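 note: yeast aged for seven days with compound at 30 °C before DHE staining; 100% = average MFI of all compound-treated wells on the plate with controls excluded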
p-CIP stab down – lowers stability of the mouse p/CIP coactivator protein | 0.01% of 290,000 active | AID 1984 | F442A p/CIP-EGFP cells, EGFP fluorescence, 16 h | decrease of EGFP signal, % at 10 µM;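 active = EGFP signal decrease of at least 30% at 10 µM or well 3 SD below plate mean, unless failing retest; inactive = the rest, including hits failing retest or dose response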
MIN6 prolif-2 – confirmation of inducers of beta-cell replication in MIN6 cells; shares compounds with MIN6 prolif-1; proliferation increase, % at 50 µM; MIN6 beta-cell proliferation, ATPlite luminescence, 48 h; cells kept in 0.2% serum; scaled between 0.2% and 10% serum; 920 tested, under 10 active;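 active = proliferation increase above 40% at any of the four tested concentrations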
Starred values were filed as active, the others as inactive. A selection: hits, their analogues and other compounds. The true share with any hit is near 1.4%.

For CCOC(=O)c1c(N)sc2c1CCN(CCc1ccccc1)C2 the results were V-ATPase pH 1.5, H9c2 protect -8.4, MIN6 prolif-1 7.5*, Yeast superoxide 91.3, p-CIP stab down -8.7 and MIN6 prolif-2 -6.4.
Screening C=CCOc1ccc(/C=N/NC(=O)c2c(C)nc3ccc(Cl)cn23)cc1 returned V-ATPase pH 4.2, H9c2 protect -10.9, MIN6 prolif-1 -4.0, Yeast superoxide 92.7 and p-CIP stab down -7.0.
`CCCCn1nnnc1C(C1CC1)N1CCN(C/C=C/c2ccccc2)CC1` (configuration not stated) gave H9c2 protect 0.4.
`Cc1cc(OCC(=O)Nc2nnc(C3CC3)s2)ccc1[N+](=O)[O-]` gave V-ATPase pH -1.2, H9c2 protect -3.6, MIN6 prolif-1 -0.3, HSV augment inactive, Yeast superoxide 96.3 and p-CIP stab down 2.4.
For C=CCn1c(-c2cccc(OC)c2)nc2nc3ccccc3nc21 the results were V-ATPase pH -3.0, H9c2 protect 9.1, MIN6 prolif-1 9.1*, HSV augment inactive, Yeast superoxide 107.9, p-CIP stab down -16.8 and MIN6 prolif-2 -2.7.
For Cc1ccc(NC(=O)CSc2nc3cc(C(=O)NCC4CCCO4)ccc3c(=O)n2CC2CCCO2)cc1 (configuration not stated) the results were H9c2 protect 13.8.
`Cn1cc(CN2CCCC(C(=O)c3nccn3C)C2)c(-c2cccc(Cl)c2)n1` (configuration not stated) gave V-ATPase pH -0.3, H9c2 protect -0.6, MIN6 prolif-1 -0.1, HSV augment inactive, Yeast superoxide 99.7 and p-CIP stab down -0.8.
`CCCn1c2ccccc2c2cnn(CC(=O)N3CCN(C4CCCCC4)CC3)c(=O)c21` gave V-ATPase pH -1.1, H9c2 protect 16.5, MIN6 prolif-1 -7.6, Yeast superoxide 112.1 and p-CIP stab down 3.1.
COc1ccccc1C(C)NCC(=O)Nc1ccccc1C(F)(F)F (configuration not stated) was read as V-ATPase pH 7.8, H9c2 protect 3.6, MIN6 prolif-1 5.3*, HSV augment inactive, Yeast superoxide 102.4, p-CIP stab down -6.4 and MIN6 prolif-2 -6.3.
CC1(C)CN(c2ccc(C(=O)c3ccccc3)cc2)C1=O was read as V-ATPase pH 0.9, H9c2 protect 4.6, MIN6 prolif-1 7.8*, HSV augment inactive, Yeast superoxide 110.1, p-CIP stab down -11.2 and MIN6 prolif-2 -0.6.
`C=CCOn1c(=O)c(-c2ccc(Br)cc2)[n+]([O-])c2ccccc21` gave V-ATPase pH -2.6, H9c2 protect 4.1, MIN6 prolif-1 8.9*, Yeast superoxide 81.8, p-CIP stab down -8.2 and MIN6 prolif-2 -2.0.
`O=C(NC1CCCCCCC1)C1c2ccccc2C(=O)N1Cc1ccco1` (configuration not stated) gave V-ATPase pH 5.4, H9c2 protect 10.1, MIN6 prolif-1 4.3, HSV augment inactive, Yeast superoxide 132.9 and p-CIP stab down 2.1.
O=C(C[C@H]1C/C=C\CC[C@H](Cc2ccc(F)cc2)C(=O)O[C@@H](c2ccccc2)CNC1=O)N[C@@H](CO)Cc1ccccc1 was read as V-ATPase pH -0.5, H9c2 protect 41.8, MIN6 prolif-1 -5.2 and Yeast superoxide 82.5.
`O=C(Nc1ccccc1F)NC1CCCc2ccccc21` (configuration not stated) gave V-ATPase pH -2.0, H9c2 protect 2.5, MIN6 prolif-1 7.2*, HSV augment inactive, Yeast superoxide 81.2, p-CIP stab down 6.6 and MIN6 prolif-2 -5.3.
For O=C(CN1C(=O)c2ccccc2C1=O)OCC(=O)N1CCc2ccccc2C1 the results were V-ATPase pH 10.6, H9c2 protect 5.9, MIN6 prolif-1 2.4, HSV augment inactive, Yeast superoxide 103.2 and p-CIP stab down 9.1.
For COc1ccc(CCN(Cc2ccccn2)C(=S)Nc2cccc(C)c2)cc1OC the results were V-ATPase pH -4.0, H9c2 protect 4.0, MIN6 prolif-1 8.7*, HSV augment inactive, Yeast superoxide 91.5, p-CIP stab down -2.2 and MIN6 prolif-2 -6.2.
Screening CCOc1ccc(CN(C)C(=O)c2ccc(S(=O)(=O)N(C)c3ccccc3OC)cc2)cc1 returned V-ATPase pH -0.7, H9c2 protect -0.3, MIN6 prolif-1 -6.8 and Yeast superoxide 127.8.
For COc1ccc(Cn2c(CCCO)nc3ccccc32)cc1OC the results were V-ATPase pH -0.7, H9c2 protect 2.8, MIN6 prolif-1 5.7*, HSV augment inactive, Yeast superoxide 82.2, p-CIP stab down -4.2 and MIN6 prolif-2 3.2.
`CCOc1ccccc1N(CC(=O)Nc1ccc(OC)c(OC)c1)S(=O)(=O)c1ccccc1` gave V-ATPase pH 3.1, H9c2 protect -2.6, MIN6 prolif-1 1.2, Yeast superoxide 97.2 and p-CIP stab down 1.1.
For O=C(c1cccc(Cl)c1)N1CCN(c2ccc(N3CCOCC3)nn2)CC1 the results were V-ATPase pH 4.2, H9c2 protect 2.9, MIN6 prolif-1 14.3*, Yeast superoxide 96.9 and MIN6 prolif-2 -1.0.
Screening CCCCN(CC)C(=O)c1cc2c(=O)n3cccc(C)c3nc2s1 returned V-ATPase pH -2.1, H9c2 protect 4.9, MIN6 prolif-1 10.9*, Yeast superoxide 108.8, p-CIP stab down -3.1 and MIN6 prolif-2 -6.2.
COC(=O)N1C(=O)[C@](CC(C)C)(c2ccccc2)N1C(=O)OC was read as V-ATPase pH 1.9, H9c2 protect -7.6, Yeast superoxide 76.1 and p-CIP stab down -14.5.
`O=C(O)CCC(=O)N1CC=C(c2ccccc2)CC1` gave V-ATPase pH 0.7, H9c2 protect -4.0, MIN6 prolif-1 0.1, HSV augment inactive, Yeast superoxide 104.1 and p-CIP stab down -1.8.
For CCOC(=O)/C(C(=O)Nc1ccccc1Br)=C1/NC(C)(C)Cc2ccccc21 the results were V-ATPase pH 2.1, H9c2 protect -1.8, MIN6 prolif-1 0.0*, HSV augment inactive, Yeast superoxide 98.9, p-CIP stab down -8.8 and MIN6 prolif-2 -6.4.
CC(C)(C)OC(=O)C[C@@H]1C/C=C\C[C@H](CC(=O)N(CCO)Cc2ccccc2)C(=O)N[C@@H](Cc2c[nH]c3ccccc23)COC1=O was read as V-ATPase pH 0.3, H9c2 protect 14.5, MIN6 prolif-1 -2.0 and Yeast superoxide 91.7.
Screening CC(C)c1c(C(=O)N/N=C/C=C/c2ccccc2)nnn1-c1nonc1N returned V-ATPase pH -1.1, H9c2 protect 10.5, MIN6 prolif-1 11.7*, Yeast superoxide 103.9, p-CIP stab down -5.8 and MIN6 prolif-2 -5.9.
